In PubChem BioAssay (NCI) one finds growth data, which are given here for 13 molecules.

Holding throughout (experiment): NCI-60 one-dose screen, 48 h (100 = growth as untreated, 0 = no growth, -100 = all killed)
Common to all, as to settings: 10 µM unless noted

The test system of assay [1] is NCI-H23 lung.
For assay [2], the system named is NCI-H226 lung.
Assay [3] has as its system NCI-H322M lung.
For assay [4], the system named is HOP-62 NSCLC.
Assay [5] concerns NCI-H460 lung.
The test system of assay [6] is HOP-92 NSCLC.
For assay [7], the system named is NCI-H522 lung.
Assay [8] has as its system A549/ATCC NSCLC.
The test system of assay [9] is 786-0 renal.
Assay [10] has as its system COLO 205 colon.

Each structure is given as a SMILES string. This is part of a sample that, as a whole, favours compounds with a hit. Of some 83,000 tested, about 20% had one in any assay.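 Testing used 96-well plates and a 48-hour single-concentration exposure. Example: -40 means 40% of the starting cells died.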 Values without a mark were called inactive. The source made the active and inactive calls. How the source made its calls: active means growth percent below 10; inactive means the rest.

For the molecule `CCNc1nc2cc(Nc3ccnc4cc(Cl)ccc34)ccc2o1`, the growth was 66.9% in [1]; 79.6% in [2]; 92.9% in [3]; 75% in assay [4]; 58% in [5]; 56.8% in [6]. Besides, the growth in assay [7] was 61.9%; in [8], 67.7%; in [9] it was 81.7%; in assay [10], 72.2%.
`C=C1C(=O)O[C@H]2[C@H]1CC/C(CNC(=O)C(C)c1ccc(CC(C)C)cc1)=C\CC[C@@]1(C)O[C@@H]21` (stereo not given in full): the growth was 51.4% in [1]; 75.1% in [2]; 72.3% in [3]; 60% in [4]; 36.2% in assay [5]; -19.1% (active) in [6]. The growth in assay [7] was 7.53% (active); in [8], 42.2%; in assay [9] it was -86% (active); in assay [10] it was -34.8% (active).
On to `COc1ccc(/C=C2\Oc3cc(OCCCN4CCCCC4)ccc3C2=O)cc1OC`, for which the growth in assay [1] is 92.1%; in assay [2], 90%; in assay [3], 92.1%; in [4] it was 85.7%; in [5], 89%; in assay [6], 65.9%. The growth was 99.1% in assay [7], 93.6% in assay [8], 88.7% in [9] and 98.3% in assay [10].
With `NC(=NCCCOc1ccc(F)cc1)Nc1ccc(I)cc1`, the growth in [1] is 65.5%; in assay [2], 93.7%; in [3], 88%; in assay [4], 80.4%; in assay [5], 81.8%; in [6] it was 69.8%. The growth in [7] is 56.9%; in assay [8], 70.4%; in [9], 72.9%; in [10] it was -66.8% (active).
On to `COc1ccc(C(=O)/C=C/c2cc3ccccc3n3nnnc23)cc1`, for which the growth was 103% in assay [1]; 105% in assay [2]; 103% in [3]; 103% in [4]; 112% in assay [5]; 109% in assay [6]. Further, the growth in [7] is 94%; in [8], 105%; in assay [9] it was 91.4%; in assay [10] it was 122%.
As for `COc1cc(C2C3=C(COC3=O)N(CCO)c3cc4c(cc32)CCC4)cc(OC)c1OC` (stereo not given), the growth was -26.2% (active) in assay [1]; 2.98% (active) in assay [2]; 39.8% in [3]; 7.11% (active) in assay [4]; -44.8% (active) in [5]; 78.2% in [6]. Besides, the growth in [7] is -26.7% (active); in [8], 28.9%; in assay [9], -4.65% (active); in assay [10], -98.8% (active).
With `CCOC(=O)/C(C#N)=C1/NNC(=Nc2cccnc2)S1`, the growth in [1] was 97.7%; in assay [2], 96.2%; in [3], 105%; in [4] it was 90.8%; in assay [5], 99.3%; in assay [6] it was 93.9%. The growth was 85.3% in [7], 85.3% in [8], 98% in assay [9] and 103% in assay [10].
As for `Cc1ccc(/C=N/NC(=O)CSc2nc3ccccc3c(=O)n2Cc2ccc(S(N)(=O)=O)cc2)cc1`, the growth was 91.5% in assay [1]; 84.6% in assay [2]; 102% in assay [3]; 85.7% in [4]; 98.5% in [5]; 109% in [6]. Moreover, the growth was 42.5% in assay [7], 85.9% in assay [8], 99.3% in [9] and 105% in assay [10].
For the molecule `O=C1c2cccc3c(-c4ccc5c(c4)ncn5C4CCCCC4)ccc(c23)C(=O)N1c1nc2ccccc2s1`, the growth was 86.4% in assay [1]; 84.1% in [2]; 91.7% in assay [3]; 82% in [4]; 94.8% in [5]; 76% in [6]. Also, the growth in [7] is 78.2%; in assay [8], 100%; in [9], 93%; in assay [10], 89.8%.
Take `Cn1ccnc1C(=O)/C=C/c1ccc(CC(=O)Nc2ccc(Cl)cc2)cc1`: the growth in assay [1] is 19.2%; in assay [2] it was 76.7%; in [3], 6.08% (active); in assay [4], -21.2% (active); in assay [5] it was -27.6% (active); in assay [6] it was 72%. For the same molecule, the growth in assay [7] was 6.86% (active); in assay [8] it was 6% (active); in assay [9], 11.3%; in [10] it was 7.39% (active).
For `O=C(CCN1CCCC1)Nc1ccc2c(NCc3ccccc3)c3ccccc3nc2c1`, the growth in assay [1] is -29.8% (active); in assay [2] it was -2.39% (active); in assay [3] it was -0.926% (active); in assay [4], -3.52% (active); in assay [5], -34.4% (active); in assay [6], -9.2% (active). The growth was -28.2% (active) in [7], -19.7% (active) in assay [8], 5.35% (active) in assay [9] and -41.6% (active) in [10].
As for `N#CC(C#N)=Cc1cc2ccccc2nc1Oc1ccc(C(F)(F)F)cc1`, the growth in assay [1] is 81.8%; in assay [2], 77.1%; in assay [3] it was 99.2%; in assay [4], 93.7%; in assay [5] it was 97.4%; in assay [6], 48.7%. Besides, the growth was 91.8% in assay [7], 99.5% in [8], 98.8% in [9] and 101% in assay [10].
For `O=C(c1ccccc1)N1N=C(c2ccc(-n3ccc(C(F)(F)F)n3)c(F)c2)CC1c1ccc[nH]1` (stereo not given), the growth in assay [1] was 104%; in [2], 108%; in assay [3], 98.7%; in [4], 122%; in assay [5], 102%; in [6] it was 141%. The growth in assay [7] is 89.9%; in assay [8] it was 99.9%; in assay [9], 97.1%; in [10], 116%.
